The campaign covered roughly 330,000 compounds. About 7,700 (2.3%) were called active. Where a call stands in place of a potency, no number is given. Another 26% or so got no clear call; they are omitted. Calls come from the whole dose curve; as a rule, active = well fitted inhibition curve with a large enough effect; inconclusive = small, poorly fitted or top-dose-only effect, or effect the other way; inactive = flat fitted curve, though single readings scatter. The full list was thinned out, with actives kept by preference.
Potency is the fitted concentration of half-maximal effect.

A short description of the test: qHTS screen for small molecules that inhibit ELG1-dependent DNA repair in human embryonic kidney (HEK293T) cells expressing luciferase-tagged ELG1. Note: nearly all actives have a fitted effect of over 55% in size. The following applies: HEK293T ELG1-luciferase reporter, luminescence, 16 h, DNA damage induced by 5-fluorouridine; series mostly up to 46.1 µM. From the text: NIH Molecular Libraries Probe Production Network [MLPCN] NIH Chemical Genomics Center [NCGC] MLPCN Grant: 1 R03 MH092164-01 Assay Provider: Kyungjae Myung, NHGRI, NIH Keywords: MLPCN, qHTS, NCGC, genotoxicity, cancer Assay Overview: Cancer cells divide rapidly compared to normal cells in the body. During cell division, cancer cells need to duplicate their genome by DNA replication. The failure of genome duplication leads to cancer cells' death. Therefore, inhibitors of DNA replication could specifically kill cancer cells. Based on this concept, many chemotherapeutic agents were developed and have been used to treat cancer patients. However, there are a limited number of agents available in the clinical setting, and some of those that do exist have low efficacy and severe side effects. Therefore, if we can find the compounds that effectively block DNA replication either by directly damaging DNA or by inhibiting other cellular mechanisms, the options for cancer treatment will be broadened. With this in mind, we developed a quantitative high-throughput ELG1-luciferase reporter gene assay. Small molecules that specifically block ELG1 function in response to DNA damage can be identified by monitoring the suppression of luciferase activity. Since ELG1 defines a pathway for repairing DNA damage, agents blocking ELG1 function can be used to sensitize cancer cells to chemotherapeutic agents whose mechanism of action involves the induction of DNA damage.
Assay Protocol Summary: For genotoxicity screening, 2,000 cells in 4 uL/well were dispensed into white, solid-bottom 1536-well plates using a solenoid-based dispenser. Following transfer of 1 uL 5-Fluorouridine and 23 nL compound or DMSO vehicle by a pin tool, the plates were incubated 16 hr at 37 °C and 5% CO2. 5 ul ONE-Glo (Promega) was then added to each plate and following a 30 min incubation at room temperature, luciferase activity was quantified on a ViewLux CCD-based plate reader.
For the molecule `Cc1ncoc1C(=O)NCCC(c1ccccc1)c1ccccc1`, the Potency is 20.6 µM (active).

As for `Cc1cccc(NC(=O)N2CC3CC(C2)c2cccc(=O)n2C3)c1` (stereo not drawn), the Potency entry was “inactive”.

For the molecule `Cc1ccccc1NC(=O)COC(=O)c1cc(C)n(C2CC2)c1C`, the Potency result was “inactive”.

With `Cc1nc2ccccc2c(=O)n1-c1ccc(Cl)cc1Cl`, the Potency entry is “inactive”.

Take `COc1ccccc1NC(=O)N1C[C@@H]2C[C@@H](C1)c1cccc(=O)n1C2`: the Potency result is “inactive”.

For `COc1cc(-n2c(=S)[nH]c3ccc(C)cc3c2=O)c(Cl)cc1Cl`, the Potency was 16.4 µM (active).

Consider `O=C(Cc1ccc(Cl)cc1)NCCN1CCN(C(=O)Cc2ccc(Cl)cc2)CC1`, for which the Potency entry is “inactive”.

Consider `COC(=O)C1=C(c2cccc(OCc3ccccc3)c2)C[C@@H]2CC[C@H]1N2C(=O)NNCc1ccccc1`, for which the Potency entry is “inactive”.

In the case of `CCCCn1c(=O)c(C(=O)Nc2ccccc2Cl)c(O)c2ccccc21`, the Potency result was “inactive”.

Consider `CC(Cc1ccccc1)NCCC(c1ccccc1)c1ccccc1` (stereo not drawn), for which the Potency entry is “inactive”.

Take `CCOC(=O)C(O)(c1ccc(NC(=O)c2ccco2)c(OC)c1)C(F)(F)F` (stereo not drawn): the Potency entry is “inactive”.

Consider `CCC(C)n1c(O)c(/C=N/Nc2nc3c(c(=O)n(C)c(=O)n3C)n2C)c(=O)[nH]c1=S` (stereo not drawn), for which the Potency is 23.1 µM (active).

Turning to `c1cc2c(cc1C1OCC3C(c4ccc5c(c4)OCO5)OCC13)OCO2` (stereo not drawn), the Potency result is “inactive”.

On to `CC(=O)Nc1ccc(C(=O)C(Cc2ccccc2)N(C)C)cc1` (stereo not drawn), for which the Potency entry was “inactive”.

As to `COc1ccc2[nH]c3c(c2c1)CCN[C@H]3C`, the Potency result is “inactive”.

Regarding `O=c1[nH]c(O)c(C=Nc2cc(F)cc(F)c2)c(=O)[nH]1`, the Potency entry was “inactive”.

Turning to `CCN1C(=O)C(=Cc2c(C)n(CC(=O)NCC3CCCO3)c3ccccc23)C(=O)N(CC)C1=S` (stereo not drawn), the Potency result was “inactive”.

With `CCC(=O)c1ccc(OCC(=O)N2CCN(CC(=O)Nc3ccc(C)cc3)CC2)cc1`, the Potency entry is “inactive”.

`COc1ccc(CNCCc2c[nH]c3ccccc23)cc1OC`: the Potency result was “inactive”.

With `O=C(c1ccccc1[N+](=O)[O-])N1CCC2(CC1)OCCO2`, the Potency entry is “inactive”.

For the molecule `CCN(CC)C(=O)Oc1ccc(NC(=O)N2CCOCC2)cc1`, the Potency result was “inactive”.

Regarding `CCCCCCCCCCCCn1ccc(=N)cc1`, the Potency is 5.8 µM (active).

Turning to `CC[C@H]1CN2CCc3cc(OC)c(OC)cc3[C@@H]2C[C@@H]1C[C@H]1NCCc2cc(OC)c(OC)cc21`, the Potency was 0.259 µM (active).

In the case of `COC1=CC=C2[C@H]3Cc4ccc(OC)c5c4[C@@]2(CCN3C)C1O5` (stereo partly drawn), the Potency entry is “inactive”.

With `O=C(c1cc(-c2ccncc2)nc2ccccc12)N1CCC2(CC1)OCCO2`, the Potency result is “inactive”.

For `COC(=O)C1=C(c2cccc(OCc3ccccc3)c2)C[C@@H]2CC[C@H]1N2C(=O)NCc1ccc(Br)cc1`, the Potency result is “inactive”.

In the case of `COc1cc(Cn2c(N)c(C(=O)NCc3ccco3)c3nc4ccccc4nc32)cc(OC)c1OC`, the Potency is 3.26 µM (active).

With `CN(C)CCN(CC1CCCN(Cc2ccccc2F)C1)C(=O)Cc1ccc(F)c(F)c1` (stereo not drawn), the Potency result was “inactive”.

For the origin of these results see PubChem BioAssay AID504467 (National Center for Advancing Translational Sciences (NCATS), 2011).
